Results: PubChem BioAssay AID430 (Sanford-Burnham Center for Chemical Genomics, 2006)
Among all 63,000 compounds or so, about 1,100 (1.7%) were called active. Cut-off read from the data, not from the text of the source: active = cytotoxicity above about 50%; inactive = the rest. The list comes from a sample in which actives are over-represented; it also holds similar structures and randomly drawn compounds. Results with a measured potency or affinity are listed apart.

Experiment: HPDE-C7 pancreatic duct cell viability loss – fluorescence, HTS (AID 430);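 note: cells exposed to compound for 48 hours before viability readout; 0% = vehicle and 100% = reference cytotoxic drug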
Details: HPDE-C7 pancreatic duct cells viability, at 10 µM, active compounds read high
For `COc1ccccc1C(=O)NCCn1cc(SCC(=O)Nc2nnc(C)s2)c2ccccc21`, the cytotoxicity was -8% (inactive). With `CN1CC2(C(=O)c3ccccc3)CN(C)CC(C(=O)c3ccccc3)(C1)C2` the cytotoxicity was -20.9% (inactive). In the case of `CCc1ccc(NC(=O)CSC2=C(C#N)C(c3ccco3)C3=C(CCCC3=O)N2)cc1` (stereo not drawn), the cytotoxicity was -0.7% (inactive). In the case of `COc1ccccc1NC(=O)CSc1nnnn1-c1ccc2c(c1)OCO2`, the cytotoxicity was -9.1% (inactive). In the case of `O=C(O)c1[nH]c2ccc(Cl)cc2c1CC(=O)N1CCN(c2ccccc2)CC1`, the cytotoxicity was 5.3% (inactive). In the case of `O=C(CCNC(=O)c1ccc(Br)o1)NCc1ccccc1Cl`, the cytotoxicity was -6.1% (inactive). In the case of `CC[C@@H](C)[C@H](NC(=O)OC(C)(C)C)c1nnc(S(=O)(=O)Cc2cc(C)ccc2C)o1`, the cytotoxicity was 58.1% (active). With `CC1=CCC(C(C)(C)NC(=O)c2ccccc2)C/C1=N\O` (stereo not drawn) the cytotoxicity was -14.7% (inactive). For `COc1cc(C2Nc3cccc4cccc(c34)N2)cc(OC)c1O`, the cytotoxicity was 56.8% (active). In the case of `CCOc1ccc(C2N(c3ccc(OC)cc3)C(=O)C3CCCN32)cc1OC` (stereo not drawn), the cytotoxicity was 2.1% (inactive). For `CCCn1c(SCC(=O)Nc2nnc(CC)s2)nnc1-c1ccco1`, the cytotoxicity was -5% (inactive). In the case of `COC(=O)Cc1cc(=O)[nH]c(Nc2nc3ccccc3o2)n1`, the cytotoxicity was 7.2% (inactive). With `Cc1ccc(-c2[nH]c(=O)n3ccncc23)s1` the cytotoxicity was -9.9% (inactive). For `COc1ccc(S(=O)(=O)NCCSc2ccc(C)cc2)cc1OC`, the cytotoxicity was 12.8% (inactive). With `Nc1nonc1C(=O)NCCN=Cc1cc(Cc2ccccc2)cc(Br)c1O` the cytotoxicity was 87.2% (active). In the case of `Cc1ccc(C2C(C#N)=C(N)Oc3nc(-c4ccccc4)[nH]c32)o1` (stereo not drawn), the cytotoxicity was -2.4% (inactive). In the case of `COc1ccc(-c2nnc(NC(=O)c3ccccc3C)o2)cc1`, the cytotoxicity was 1.9% (inactive). For `COc1ccc(-c2nc(C#N)c(NCCCN3CCOCC3)o2)cc1`, the cytotoxicity was -6.6% (inactive). For `COc1ccc2[nH]c(=O)c(CN(Cc3ccco3)C(=O)c3ccccc3)cc2c1`, the cytotoxicity was -8.8% (inactive). For `O=C(COc1cc(Cl)c(Cl)cc1Cl)Nc1ccncc1`, the cytotoxicity was 14.9% (inactive). In the case of `COc1ccc(N2CCN(C(=O)c3ccc(-n4nc(C)cc4C)cc3)CC2)cc1`, the cytotoxicity was -4.7% (inactive). For `Cc1nc2c(c(=O)n1CCC1=CCCCC1)c1nc3ccccc3nc1n2/N=C/c1ccco1`, the cytotoxicity was 63.7% (active). In the case of `O=C(CSc1nnc(-c2c[nH]c3ccccc23)o1)N(Cc1ccccc1)c1ccc(F)cc1`, the cytotoxicity was 53.6% (active). For `CCCCC(=O)O[C@]1(C(=O)CO)CC[C@H]2[C@@H]3CCC4=CC(=O)CC[C@]4(C)[C@H]3[C@@H](O)C[C@@]21C`, the cytotoxicity was 8.3% (inactive). For `CN(C)CCN(Cc1ccccc1)c1ccnc(N(C)C)c1C#N`, the cytotoxicity was -24.4% (inactive). With `Clc1ccccc1-c1nnc2sc(-c3ccncc3)nn12` the cytotoxicity was -13.4% (inactive). For `COc1cc(C2Nc3cccc4cccc(c34)N2)ccc1OC(C)=O`, the cytotoxicity was 41.1% (inactive). With `CCOC(=O)COC(=O)c1ccc(O)cc1` the cytotoxicity was -3.6% (inactive). For `CC(=O)Nc1ccc(C(=O)Nc2ccc(S(=O)(=O)NCC3CCCO3)cc2)cc1` (stereo not drawn), the cytotoxicity was -3.3% (inactive). For `CC1(N2CCOCC2)CC2(O)C(=[N+]1[O-])CCc1nonc12` (stereo not drawn), the cytotoxicity was 12.8% (inactive). With `CCN(CC)CCCN(Cc1cc2cc3c(cc2[nH]c1=O)OCCO3)C(=O)Nc1ccc(F)cc1` the cytotoxicity was 0.9% (inactive). With `COc1ccc(C(O)C(CN2CCOCC2)c2ccccc2)cc1F` (stereo not drawn) the cytotoxicity was -2.2% (inactive). With `Cc1ccc(CS(=O)(=O)CCC(=O)NCCN2CCCCC2C)cc1` (stereo not drawn) the cytotoxicity was 7.5% (inactive). In the case of `Cc1ccc(S(=O)(=O)N2CCN(C(=O)CSc3nc4ccccc4o3)C2)cc1`, the cytotoxicity was -14.7% (inactive). In the case of `N#Cc1nc(Cc2ccccc2)oc1NCc1cccnc1`, the cytotoxicity was -12.4% (inactive). In the case of `CCC(C)(NC(=O)c1ccc(=O)[nH]c1)C(=O)NC1CCCC1` (stereo not drawn), the cytotoxicity was -7% (inactive). For `O=C(O)c1ccc2c3c(ncnc13)-c1ccccc1C2=O`, the cytotoxicity was 75.6% (active). For `CC(C)CSc1nc2c(c(=O)[nH]c(=O)n2C)n1CC(O)COc1cccc2ccccc12` (stereo not drawn), the cytotoxicity was 68.7% (active). For `O=C1c2ccccc2C(=O)N1Cc1ccco1`, the cytotoxicity was -1.5% (inactive). In the case of `CCN1CCN(c2ncnc3c2cnn3-c2ccc(C)cc2C)CC1`, the cytotoxicity was -8.1% (inactive). For `COc1ccccc1NC(=O)c1cc(Sc2nncn2C)nc2ccccc12`, the cytotoxicity was 4.7% (inactive). For `Cc1cc(C)n(-c2ccc(C(=O)NC(C)C)cc2)n1`, the cytotoxicity was -1% (inactive). With `CCOC(=O)CN(Cc1ccccc1)S(=O)(=O)c1ccc(NC(C)=O)cc1` the cytotoxicity was -2.7% (inactive). For `COc1cc2nc(NC(=O)c3ccccc3)[nH]c(=O)c2cc1OC`, the cytotoxicity was 13.3% (inactive). For `CC1CC(C)CN(S(=O)(=O)c2ccc(C(=O)Nc3nnc(-c4cccs4)o3)cc2)C1` (stereo not drawn), the cytotoxicity was 69.8% (active). For `NC1=NC(c2ccccc2Cl)n2c(nc3ccccc32)N1` (stereo not drawn), the cytotoxicity was 7% (inactive). For `COc1ccc(C(=O)CSc2nnc(-c3ccccc3)o2)cc1`, the cytotoxicity was -13.3% (inactive). For `Cc1ccc2nc(NCCO)nc(-c3ccccc3)c2c1`, the cytotoxicity was 16.6% (inactive). With `Cc1nc2ccccn2c(=O)c1CCN1CCC(C(=O)c2ccc(F)cc2)CC1` the cytotoxicity was -14.3% (inactive). For `Cc1ccc(-c2nn3c(C)nnc3s2)cc1NC(=O)c1ccc(OC(C)C)cc1`, the cytotoxicity was -1% (inactive). For `CCOC(=O)N1CCN(S(=O)(=O)c2cc(Cl)c(OC)cc2Cl)CC1`, the cytotoxicity was -2.9% (inactive). In the case of `COc1ccc(-c2oc3ncnc(NCCCN4CCOCC4)c3c2-c2ccc(OC)cc2)cc1`, the cytotoxicity was 67.3% (active). For `O=C(Cn1ncc2c(=O)oc3ccccc3c21)N1CCc2ccccc2C1`, the cytotoxicity was -15.7% (inactive). With `CN1Cc2c(N3CCOCC3)nc(SCc3ccccc3)c(C#N)c2CC1(C)C` the cytotoxicity was 51.3% (active). With `O=C(C1CCN(S(=O)(=O)c2ccc(Br)s2)CC1)N1CCc2ccccc21` the cytotoxicity was 10.9% (inactive). For `CC(C)(C)c1ccc(Cn2nnc3c(=O)[nH]c(C4CCN(C(=O)Cc5cccs5)CC4)nc32)cc1`, the cytotoxicity was 0.2% (inactive). In the case of `CCn1c2c(c3cc(C(=O)O)ccc31)CCCC2=O`, the cytotoxicity was -6.9% (inactive). With `O=C(CCc1ccccc1)Nc1ccncc1` the cytotoxicity was 0.1% (inactive). With `N#Cc1c(-c2ccco2)nc(SCc2ccc(F)cc2)[nH]c1=O` the cytotoxicity was 54.3% (active). With `COc1ccc(Cl)cc1N1CC(C(=O)Nc2nccs2)CC1=O` (stereo not drawn) the cytotoxicity was 2.4% (inactive). For `Cc1nc(SCC(=O)CC(=O)OC(C)C)c(C#N)c(C)c1C`, the cytotoxicity was -1.2% (inactive). With `O=C(O)C1CCCN(S(=O)(=O)c2ccc(F)cc2)C1` (stereo not drawn) the cytotoxicity was -13.4% (inactive). With `Cc1cc(Nc2cc(C)on2)n2ncnc2n1` the cytotoxicity was 1.6% (inactive). With `O=C1Cc2ccccc2C(=O)N1CCc1ccccc1` the cytotoxicity was -14.2% (inactive). With `COc1ccc(-c2nsc3c(N4CCCC4)ncnc23)cc1` the cytotoxicity was 7.9% (inactive). With `COc1ccc(CCNc2c(C)c(C)nc3ncnn23)cc1` the cytotoxicity was 10% (inactive). For `Cc1cnc(NC(=O)CCCSc2nc3ccccc3s2)s1`, the cytotoxicity was -1.8% (inactive). In the case of `O=C1CC(C(F)(F)C(F)(F)C(F)(F)C(F)F)=Nc2ccccc2N1`, the cytotoxicity was -21.9% (inactive). For `Cc1cccc(OCCCN2CCCCCC2)c1`, the cytotoxicity was 19.3% (inactive). With `c1ccc2c(Cn3ccnc3)c[nH]c2c1` the cytotoxicity was -14% (inactive). With `COC(=O)c1ccc(Nc2cc(C)nc3nc(C)nn23)cc1` the cytotoxicity was 5.7% (inactive). In the case of `O=C(N1CCOCC1)N1CCN(Cc2ccccc2)CC1`, the cytotoxicity was 4.1% (inactive). For `COc1ccccc1NC(=O)N(Cc1ccco1)Cc1cc2cc(C)cc(C)c2[nH]c1=O`, the cytotoxicity was 59.5% (active). With `CCn1c(C2CC(=O)N(Cc3ccccc3)C2)nc2ccccc21` (stereo not drawn) the cytotoxicity was -14.7% (inactive). In the case of `CN(C)c1ccc(C2C=C(c3ccc(Cl)cc3OC(F)F)Nc3ncnn32)cc1` (stereo not drawn), the cytotoxicity was 52.1% (active). With `CCc1nc2ccccc2c(C(=O)OCC(=O)NCCCN2CCCC2=O)c1C` the cytotoxicity was -4.2% (inactive). For `COc1ccc(C2CC(=O)c3cnc(NC(=O)c4cc(OC)cc(OC)c4)nc3C2)cc1` (stereo not drawn), the cytotoxicity was -16.4% (inactive). In the case of `COc1ccccc1NC(=O)CN(c1ccc(C)cc1)S(=O)(=O)c1c(C)n[nH]c1C`, the cytotoxicity was 4.4% (inactive). For `O=C(Oc1cc2oc(=O)c3c(c2cc1Cl)CCCC3)c1ccco1`, the cytotoxicity was -3.8% (inactive). With `CCOC(=O)C1CCCN(CCCc2ccccc2)C1` (stereo not drawn) the cytotoxicity was -2.8% (inactive). For `O=C(Oc1ccc2c(c1)OCO2)c1cccs1`, the cytotoxicity was -3.4% (inactive). For `CCOC(=O)c1ccc(NC(=O)N2CCN(S(C)(=O)=O)CC2)cc1`, the cytotoxicity was -1.4% (inactive). In the case of `COc1ccc(Cc2nc(-c3cccs3)no2)cc1OC`, the cytotoxicity was 5.9% (inactive). With `CCOc1cc(C(=O)NCCOC)ccc1OC` the cytotoxicity was -6.6% (inactive). For `Cc1cccc2cc(COC(=O)c3ccccn3)c(=O)[nH]c12`, the cytotoxicity was -10.7% (inactive). For `Cc1c(C(=O)O)[nH]c2c1C(=O)CC(c1ccccc1)C2` (stereo not drawn), the cytotoxicity was -12.1% (inactive). With `N=c1n(CCN2CCCCC2)c2ccccc2n1CC(O)c1cccc(Br)c1` (stereo not drawn) the cytotoxicity was 44.6% (inactive). In the case of `COC(=O)c1ccccc1NC(=O)c1nc2nc(C)cc(C)n2n1`, the cytotoxicity was 8.9% (inactive). With `CCN1CCN(C(C(=O)NC2CCCC2)c2ccc(Cl)cc2)CC1` (stereo not drawn) the cytotoxicity was 9.1% (inactive). For `C=CCn1c(SCC(=O)C(C)(C)C)nnc1-c1cccs1`, the cytotoxicity was -5.8% (inactive). For `Cc1cccc2cc3c(nc12)SC(=NCC1CCCO1)N(Cc1ccco1)C3` (stereo not drawn), the cytotoxicity was 53.7% (active). With `Nc1c(C(=O)NC2CCCC2)c2nc3ccccc3nc2n1N` the cytotoxicity was 11.6% (inactive). For `CCOC(=O)Nc1ccc2c(c1)Sc1ccccc1N2C(=O)CCN1CCOCC1`, the cytotoxicity was 11.7% (inactive). With `O=C(c1ccccc1)c1coc2ccc(O)c(Cl)c12` the cytotoxicity was -4.8% (inactive). For `CCOC(=O)Cn1c(-c2nonc2NC(=O)c2ccccc2F)nc2ccccc21`, the cytotoxicity was 41.5% (inactive). In the case of `COC(=O)c1ccc(Oc2cc(C)nc(-n3nc(C)cc3C)n2)cc1`, the cytotoxicity was 54.2% (active). With `CCN1CCN(c2ccc(NC(=O)COc3ccccc3Cl)cc2)CC1` the cytotoxicity was -13.4% (inactive). For `COc1cc(CN2CCSCC2)cc(OC)c1OC`, the cytotoxicity was -9.5% (inactive).
